Test results reported in PubChem BioAssay (Tox21).
Results filed as inconclusive are left out. A call without a number means that no potency is given here. Active and inactive are the calls of the source. Calls follow the shape of the dose curve; as a rule, active = well fitted cell-killing curve with a large enough effect in the repeat runs; inconclusive = weak or mixed curves, or effect the other way; inactive = flat fitted curve, though single readings scatter.

experiment: qHTS assay to identify small molecule agonists of the androgen receptor (AR) signaling pathway in the presence of an antagonist - cell viability counter screen (AID 1259379); conditions: MDA-kb2 viability, CellTiter-Fluor, 16 h; series mostly up to 92.4 µM; also: nearly all actives have a fitted effect of over 25% in size
Text: National Center for Advancing Translational Sciences [NCATS]
NIH Chemical Genomics Center [NCGC]
U.S. Environmental Protection Agency [EPA]
National Institutes of Environmental Health Sciences [NIEHS]
National Toxicology Program [NTP]
U.S. Food and Drug Administration [FDA]
Androgen receptor (AR) is an important member of nuclear receptor family. Its signaling plays a critical role in AR-dependent prostate cancer and other androgen related diseases. Considerable attention has been given in the past decades to develop methods to study and screen for the environmental chemicals that have the potential to interfere with metabolic homeostasis, reproduction, developmental and behavioral functions. Therefore AR binding assay for screening against androgen agonists and antagonists can be used to identify potential endocrine disruptors.
MDA-kb2 cells (from ATCC, deposited by Wilson et al.) are human breast carcinoma cells that were stably transfected with a luciferase reporter gene under control of the MMTV promoter that contains response elements for both androgen receptor (AR) and glucocorticoid receptor (GR). This particular screening for measuring luciferase reporter gene activity using MDA-kb2 cells against Tox21 10K library compounds is a confirmation study on agonist mode screening in the presence of AR-antagonist compound (Nilutamide) at 3.0uM final concentration. The cytotoxicity of the compounds was tested in parallel by measuring the cell viability using CellTiter-Fluor assay system (Promega, Madison, WI) in the same wells.
Tox21 Assay Protocol Summary:
MDA-kb2 cells (cells cultured without CO2) were dispensed at 3,000 cells/well in 4uL of culture medium into white wall/solid-bottom 1536-well plates (Corning Life Sciences, Corning, NY) using a Multidrop Combi (Thermo Fisher Scientific Inc., Waltham, MA) dispenser. The assay plates were incubated at 37C and 0% CO2 for 5hr. One uL of 3.0uM (final concentration) Nilutamide or assay buffer was added using two separate tips of Flying Reagent Dispenser (FRD, Aurora Discovery, San Diego, CA). Then 23nL of compounds dissolved in DMSO at 15 concentrations and positive controls were transferred to the assay plates using a Pintool station (Wako, San Diego, CA). The assay plates were incubated at 37C and 0% CO2 for 16 hr. After 15hr incubation at 37C, 1uL/well CellTiter-Fluor reagent (Promega Corporation) was added to each well of the assay plates using FRD. After 1hr incubation at 37C and 0% CO2, the fluorescence signal was measured using a ViewLux plate reader (PerkinElmer, Shelton, CT).

Question: Which Potency does the source give for Oc1ccc(-c2ccccc2)cc1 here?
Answer: inactive

Question: With OCC(O)CO as the compound, how does the Potency read?
Answer: inactive

Question: Which Potency does the source give for Nc1cccnc1 here?
Answer: inactive

Question: With CCCCCCOC(=O)c1ccccc1C(=O)OCCCCCC as the compound, how does the Potency read?
Answer: inactive

Question: Which Potency does the source give for N#Cc1cc(Br)c(O)c(Br)c1 here?
Answer: inactive

Question: With CCOP(=S)(OCC)O/N=C(\C#N)c1ccccc1 as the compound, how does the Potency read?
Answer: inactive

Question: For Cc1ccccc1[N+](=O)[O-], which Potency is on record?
Answer: inactive

Question: Which Potency does the source give for Cc1ccc(OP(=O)(Oc2ccc(C)cc2)Oc2ccc(C)cc2)cc1 here?
Answer: inactive

Question: With S=C1NCCN1 as the compound, how does the Potency read?
Answer: inactive

Question: Which Potency does the source give for O=C(CCl)c1ccccc1 here?
Answer: inactive

Question: Which Potency does the source give for CC(C)Oc1cc(-n2nc(C(C)(C)C)oc2=O)c(Cl)cc1Cl here?
Answer: inactive

Question: For Cc1c(COC(=O)[C@@H]2[C@H](/C=C(\Cl)C(F)(F)F)C2(C)C)cccc1-c1ccccc1, which Potency is on record?
Answer: inactive

Question: With CC(C)C(=O)OCC(C)(C)C(OC(=O)C(C)C)C(C)C (stereo not given) as the compound, how does the Potency read?
Answer: inactive

Question: Which Potency does the source give for C=CCc1ccc(OC)cc1 here?
Answer: inactive

Question: With COc1ccc(C=O)cc1 as the compound, how does the Potency read?
Answer: inactive

Question: With C1=Cc2cccc3cccc1c23 as the compound, how does the Potency read?
Answer: inactive

Question: With CCN(CC)C(=O)/C(Cl)=C(\C)OP(=O)(OC)OC as the compound, how does the Potency read?
Answer: inactive

Question: With c1ccc(-c2cccc(-c3ccccc3)c2)cc1 as the compound, how does the Potency read?
Answer: inactive

Question: Which Potency does the source give for c1ccc(NNc2ccccc2)cc1 here?
Answer: inactive

Question: Which Potency does the source give for Brc1ccc(Oc2cc(Br)c(Br)cc2Br)c(Br)c1 here?
Answer: inactive

Question: For O=c1oc2ccccc2c(O)c1C(CC(O)c1ccc(-c2ccc(Br)cc2)cc1)c1ccccc1 (stereo not given), which Potency is on record?
Answer: inactive

Question: With ClC1C(Cl)C(Cl)C(Cl)C(Cl)C1Cl (stereo not given) as the compound, how does the Potency read?
Answer: inactive

Question: Which Potency does the source give for O=S(=O)(Oc1ccc(Cl)cc1)c1ccc(Cl)cc1 here?
Answer: inactive

Question: With C=CCN(CC=C)C(=O)C(Cl)Cl as the compound, how does the Potency read?
Answer: inactive

Question: With CN(C)C(=O)Nc1ccc(Cl)cc1 as the compound, how does the Potency read?
Answer: inactive

Question: Which Potency does the source give for NCc1cccnc1 here?
Answer: inactive

Question: Which Potency does the source give for CCCCCCCCCCCOC(=O)c1ccccc1C(=O)OCCCCCCCCCCC here?
Answer: inactive

Question: For Cc1cccc(N)c1N, which Potency is on record?
Answer: inactive

Question: With Nc1ccc(Cl)c(Cl)c1 as the compound, how does the Potency read?
Answer: inactive

Question: For CCOC(=S)S, which Potency is on record?
Answer: inactive

Question: For CCOc1cc(Oc2ccc(C(F)(F)F)cc2Cl)ccc1[N+](=O)[O-], which Potency is on record?
Answer: inactive

Question: With Nc1ccncc1 as the compound, how does the Potency read?
Answer: inactive

Question: For CCN(CC)C(=O)SCc1ccc(Cl)cc1, which Potency is on record?
Answer: inactive

Question: Which Potency does the source give for COC(=O)c1sccc1S(=O)(=O)NC(=O)Nc1nc(C)nc(OC)n1 here?
Answer: inactive

Question: Which Potency does the source give for N#CCCCl here?
Answer: inactive

Question: With CCC(C)(C)c1ccc(O)cc1 as the compound, how does the Potency read?
Answer: inactive

Question: For CCCCCCCCC(=O)NCc1ccc(O)c(OC)c1, which Potency is on record?
Answer: inactive

Question: For CC(C)NC(C)C, which Potency is on record?
Answer: inactive

Question: With Nc1ccc(-c2ccccc2)cc1 as the compound, how does the Potency read?
Answer: inactive

Question: With N#CC(Br)Br as the compound, how does the Potency read?
Answer: inactive
